Inconclusive results are not listed. The source made the active and inactive calls. Rule for the calls, unless noted: active = hit-call score of the fitted dose curve at least 0.9, where 1 is the maximum; inconclusive = response in the unintended direction; inactive = score below 0.9.
Key:
[1] = read-out: HMG-CoA synthase (HMGCS2), HMGCS2 (gene 3158); assay: CLD_HMGCS2_48hr: CellzDirect (CLD) Gene Expression Assay for HMG-CoA synthase (HMGCS2) at 48 hours (AID 2283711)
Method in brief: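 Primary human hepatocytes from two donors dosed daily for two days, 0.2% DMSO vehicle. HMGCS2 mRNA measured 48 h after dosing by quantitative nuclease protection assay with chemiluminescent read-out; induction fitted relative to DMSO, cytotoxicity flagged by microscopy.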

[2] = CEETOX_H295R_MTT_cell_viability: Viability Assessment in the CeeTox HT-H295R MTT Assay (AID 2283718; active = hit-call score of the fitted dose curve at least 0.9, where 1 is the maximum; inactive = score below 0.9)
Method in brief: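 Human H295R adrenal cells, prestimulated 48 h with 10 uM forskolin, were exposed 48 h to chemicals in 0.1% DMSO. Viability was measured in the same wells by MTT (0.5 mg/ml, 4 h, 37 C), absorbance 570/650 nm, as percent of controls.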

[3] = Tanguay_ZF_120hpf_ActivityScore_legacy: (Legacy) Oregon State University Tanguay Lab 120 Hour Post-fertilization zebrafish Assay Score for Activity (AID 2283742)
Method in brief: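 Dechorionated Tropical 5D embryos, one per well from 6 hpf, statically exposed to 120 hpf at 28 °C in 0.64% DMSO. Mortality and malformations scored binary by brightfield microscopy; activity score combines 18 endpoints, fitted positively versus DMSO.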

[4] = read-out: alkyl and aryl transferase (GSTA2), GSTA2 (gene 2939); assay: CLD_GSTA2_48hr: CellzDirect (CLD) Gene Expression Assay for alkyl and aryl transferase (GSTA2) at 48 hours (AID 2283708);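 note: active means mRNA induction above DMSO vehicle baseline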
Method in brief: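 Primary human hepatocytes dosed daily for two days (0.2% DMSO vehicle), harvested at 48 h. GSTA2 mRNA induction measured by quantitative nuclease protection assay with chemiluminescent imaging, fitted for gain of signal relative to DMSO.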

[5] = STM_H9_OrnithineISnorm_perc: Stemina devTOX quickPredict H9 human embryonic stem cell (hESC)-based Assay for Ornithine (ORN) Metabolite Biomarker, Normalized (AID 2283712; active = hit-call score of the fitted dose curve at least 0.9, where 1 is the maximum; inactive = score below 0.9;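 note: ornithine released into spent medium during last day measured by mass spectrometry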)
Method in brief: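 Undifferentiated pluripotent H9 hESCs were exposed to compound for 72h, with media and compound replaced every 24h. Ornithine in final 24-h conditioned media was measured by UPLC-HRMS, normalized to 13C-labeled spike-in standard and to median 0.1% DMSO control.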

[6] = STM_H9_CystineISnorm_perc: Stemina devTOX quickPredict H9 human embryonic stem cell (hESC)-based Assay for Cystine (CYSS) Metabolite Biomarker, Normalized (AID 2283713; active = hit-call score of the fitted dose curve at least 0.9, where 1 is the maximum; inactive = score below 0.9)
Method in brief: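 Undifferentiated H9 hESCs were exposed to compound for 72h, with medium and compound replaced every 24h. Final-24h conditioned medium was deproteinized and analyzed by UPLC-HRMS. Cystine EIC area was normalized to spiked C13 standard and 0.1% DMSO median.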

[7] = read-out: glucuronosyltransferase (UGT1A1), UGT1A1 (gene 54658); assay: CLD_UGT1A1_48hr: CellzDirect (CLD) Gene Expression Assay for glucuronosyltransferase (UGT1A1) at 48 hours (AID 2283709);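 note: actives increase expression relative to DMSO so potency refers to induction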
Method in brief: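 Human primary hepatocytes dosed daily for two days (0.2% DMSO vehicle), harvested at 48 h. UGT1A1 mRNA induction measured by quantitative nuclease protection assay with chemiluminescence; gain of signal versus DMSO; cytotoxicity flagged from morphology.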

[8] = ArunA_CellTiter_hNC: Viability Assessment in the ArunA Biomedical's Oris Neural Crest (hNC) Cell Migration Assay (AID 2283752)
Method in brief: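 Human H9-derived neural crest stem cells were plated at 60,000 per well on Matrigel in growth medium with LIF and bFGF, incubated 16 h at 37C, then exposed to chemical for 72 h. Viability was read with CellTiter Aqueous One as loss of signal versus DMSO.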

[9] = ArunA_Migration_hNP: ArunA Biomedical's Oris Neuroprogenitor (hNP) Cell Migration Assay (AID 2283754)
Method in brief: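 Human H9-derived hNP1 neuroprogenitors on Matrigel with LIF/bFGF, plated around seeding stoppers for 16 h at 37C; stoppers removed at start of 72 h chemical exposure. Calcein-AM staining, fluorescence 494/517 nm in detection zone; loss-of-signal vs DMSO; cytochalasin D control.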

[10] = ArunA_Migration_hNC: ArunA Biomedical's Oris Neural Crest (hNC) Cell Migration Assay (AID 2283755)
Method in brief: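 Human H9-derived neural crest stem cells, 60,000/well on Matrigel, 16 h at 37C, then 72 h chemical exposure after seeding-stopper removal. Migration into detection zone read as calcein-AM fluorescence (ex494/em517), relative to DMSO.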

[11] = ArunA_NOG_NucleusCount: ArunA Biomedical's Neurite Outgrowth (NOG) Assay for Nucleus Count (AID 2283756)
Method in brief: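 Human H9-derived differentiated neurons were exposed for 48 h right after seeding. Hoechst-stained nuclei gated by size and intensity were counted by automated high-content imaging as viable neurons. Loss of signal vs DMSO.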

[12] = ArunA_NOG_NeuriteLength: ArunA Biomedical's Neurite Outgrowth (NOG) Assay for Neurite Length (AID 2283757)
Method in brief: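 Differentiated human H9-derived neurons were exposed for 48 h from seeding, then stained with Hoechst and βIII-tubulin. Automated high-content imaging gave total neurite length per valid neuron, counting processes >10 um. Loss of signal was scored versus DMSO.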

[13] = ArunA_NOG_NeuritesPerNeuron: ArunA Biomedical's Neurite Outgrowth (NOG) Assay for Neurites Per Neuron (AID 2283758)
Method in brief: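 Differentiated human H9-derived neurons exposed to chemicals for 48 h from seeding, then stained with Hoechst and βIII-tubulin/DyLight 488. Automated imaging counted neurites (processes >10 um) per valid neuron; loss of signal versus DMSO scored.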

[14] = ArunA_NOG_BranchPointsPerNeurite: ArunA Biomedical's Neurite Outgrowth (NOG) Assay for Branch Points Per Neurite (AID 2283759)
Method in brief: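 Automated image analysis traced neurites (processes >10 um) from valid cell bodies after Hoechst and βIII-tubulin staining. hNN cells from H9 embryonic stem cells, 48 h exposure. Fitted bidirectionally against DMSO.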

In the case of `C#CC(C)(C)NC(=O)c1cc(Cl)cc(Cl)c1`, the AC50 [1] is reported as 0.0094 µM (active), the outcome [2] is reported as “inactive” and the outcome [3] is reported as “inactive”.
In the case of `CCOC(=O)COc1cc(-c2nn(C)c(OC(F)F)c2Cl)c(F)cc1Cl`, the outcome [2] is reported as “inactive” and the outcome [3] is reported as “inactive”.
In the case of `Nc1nc(N)nc(NC2CC2)n1`, the outcome [4] is reported as “inactive”, the outcome [2] is reported as “inactive” and the outcome [3] is reported as “inactive”.
With `CCNc1nc(Cl)nc(NC(C)(C)C#N)n1` the outcome [1] was “inactive”, the outcome [5] was “inactive” and the outcome [6] was “inactive”. For the same compound, the outcome [2] was “inactive” and the outcome [3] was “inactive”.
In the case of `CC(C)=CC1C(C(=O)OCN2C(=O)C3=C(CCCC3)C2=O)C1(C)C` (stereo unspecified), the outcome [3] is reported as “inactive”.
In the case of `CC1=NNC(=O)N(/N=C/c2cccnc2)C1`, the outcome [7] is reported as “inactive”, the outcome [1] is reported as “inactive” and the outcome [5] is reported as “inactive”. The outcome [6] was “inactive”, the outcome [3] was “inactive” and the outcome [8] was “inactive”. The outcome [9] was “inactive”, the outcome [10] was “inactive” and the AC50 [11] was 59.4 µM (active). The AC50 [12] was 73.8 µM (active), the AC50 [13] was 65 µM (active) and the AC50 [14] was 66.2 µM (active).

Source: PubChem BioAssay (EPA / NIEHS)
